Common to all, as to assay: NCI-60 one-dose screen, 48 h (100 = growth as untreated, 0 = no growth, -100 = all killed)
What all share (conditions): 10 µM unless noted

The test system of assay [1] is NCI-H23 lung.
For assay [2], the system named is NCI-H322M lung.
In assay [3] the test system is HOP-62 NSCLC.
The test system of assay [4] is NCI-H460 lung.
For assay [5], the system named is HOP-92 NSCLC.
The test system of assay [6] is NCI-H522 lung.
The test system of assay [7] is A549/ATCC NSCLC.
The test system of assay [8] is 786-0 renal.
The subject of assay [9] is COLO 205 colon.
Assay [10] concerns DU-145 prostate.
In assay [11] the test system is K-562 leukemia.
Assay [12] has as its system MALME-3M melanoma.
For assay [13], the system named is MDA-MB-231 breast.
Assay [14] concerns RXF 393 renal.
For assay [15], the system named is SF-268 CNS.
In assay [16] the test system is SF-295 CNS.
The test system of assay [17] is SF-539 CNS.
Assay [18] relates to UACC-257 melanoma.
The test system of assay [19] is M14 melanoma.
In assay [20] the test system is HCT-15 colon.

This is an account of results in PubChem BioAssay (NCI).

Compounds without any hit were thinned out: in the full panel of roughly 83,000, 20% have a hit.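 A percent growth of 40 corresponds to 60% growth inhibition; 0 means no net growth; -100 means all cells died. Active threshold: below 10.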 Unmarked numbers belong to inactive results. The source made the active and inactive calls.

With `Cc1nc(Nc2ccccn2)sc1C(=O)/C=C/c1ccc(Cl)cc1`, the growth in [1] was 22.7%; in assay [2], 32.1%; in [3], 16.4%; in assay [4], 3.86% (active); in assay [5] it was 31.8%; in assay [6], -39.3% (active). Besides, the growth in [7] was 17.2%; in assay [8], 19.7%; in [9] it was -21.5% (active); in [10], 6.68% (active); in assay [11], 8.43% (active); in assay [12], 50.3%. Besides, the growth is 20.4% in assay [13]; 20.2% in assay [14]; 19.9% in assay [15]; 4.33% (active) in [16]; -8.91% (active) in [17]; 41.8% in assay [18]. Further, the growth in assay [19] is 11.6%; in [20], 11.7%.

On to `CN(C)CCNc1cc(-c2ccccc2)nc2ccccc12`, for which the growth in assay [1] was -32.9% (active); in assay [2], 8.29% (active); in assay [3], -65.4% (active); in assay [4], 0.75% (active); in assay [5], -68.6% (active); in [6] it was -90.6% (active). Further, the growth in assay [7] is -53.8% (active); in [8] it was -79.2% (active); in [9], -73.7% (active); in [10], -62.1% (active); in assay [11], 0.508% (active); in assay [12], -77.3% (active). Besides, the growth in assay [13] is -33.7% (active); in assay [14], -91.1% (active); in [15], -53.3% (active); in [16] it was -71.5% (active); in assay [17], -74.4% (active); in assay [18], -74.5% (active). The growth in assay [19] was -20.4% (active); in assay [20] it was 6.92% (active).

For `COc1ccc(/C=C/C(=O)c2c(C)nc3ccccc3c2/C=C/c2ccccc2)cc1O`, the growth in assay [1] was 50.6%; in [2], 42.3%; in assay [3] it was 88.6%; in assay [4] it was 22.8%; in assay [5], 65.6%; in assay [6], 14.9%. For the same molecule, the growth in [7] is 39.5%; in assay [8] it was 99.4%; in assay [9], 109%; in assay [10], 45.7%; in assay [11], 20.9%; in [12], 86.3%. Further, the growth in [13] was 52.7%; in [14], 64.1%; in assay [15] it was 57.7%; in [16], 90.8%; in assay [17], 81.7%; in assay [18] it was 68.7%. Also, the growth in assay [19] is 15.9%; in assay [20], 39.1%.

Regarding `COc1ccc(OC)c(NC(=O)/C(C#N)=C/c2ccco2)c1`, the growth in assay [1] was 96.6%; in assay [2], 99.8%; in assay [3], 90.8%; in [4] it was 107%; in assay [5] it was 51.1%; in assay [6] it was 45.5%. Moreover, the growth was 93.8% in assay [7]; 100% in assay [8]; 92.8% in assay [9]; 116% in assay [10]; 88.5% in assay [11]; 80.3% in assay [12]. The growth in assay [13] was 85.1%; in assay [14], 113%; in assay [15], 105%; in [16] it was 98%; in assay [17] it was 94.7%; in [18], 90.7%. Also, the growth was 99.2% in assay [19] and 91.2% in assay [20].

Consider `O=c1oc2ccc(Cl)cc2c(=O)n1-c1cc(C(F)(F)F)cc(C(F)(F)F)c1`, for which the growth in assay [1] was -5.36% (active); in [2] it was 3.4% (active); in assay [3] it was -9.09% (active); in [4] it was 1.5% (active); in [5], -7% (active); in [6] it was -14.3% (active). Moreover, the growth in [7] is 6.11% (active); in assay [8], -11.8% (active); in assay [9], -74.8% (active); in assay [10], 14.4%; in [11], 8.63% (active); in [12], -33.8% (active). Besides, the growth was -21.9% (active) in assay [13]; -5.99% (active) in [14]; 3.66% (active) in assay [15]; -65.1% (active) in assay [16]; -5.73% (active) in assay [17]; -14.7% (active) in [18]. Also, the growth in assay [19] is -22.5% (active); in assay [20], -5.03% (active).

Turning to `NCCOc1ncccc1/C=C1\c2ccccc2-c2ccc(F)cc21`, the growth in assay [1] is -6.99% (active); in assay [2], 48.4%; in [3], 11.1%; in assay [4] it was -33.3% (active); in assay [5], 29.8%; in assay [6] it was 37.7%. Moreover, the growth in assay [7] is -51.9% (active); in assay [8], 6.26% (active); in assay [9], -30.1% (active); in [10] it was 7.83% (active); in assay [11], 3.28% (active); in assay [12], 32.3%. For the same molecule, the growth in [13] is 34.7%; in assay [14], 25.2%; in assay [15], 23.2%; in assay [16], 2.01% (active); in assay [17] it was 11.5%; in assay [18], 67.6%. For the same molecule, the growth in assay [19] is 25.2%; in [20] it was 3.22% (active).

In the case of `CC[C@]1(O)C[C@@H]2CN(CCc3c([nH]c4ccccc34)[C@@](C(=O)OC)(c3cc4c(cc3OC)N(C)[C@H]3[C@@](O)(C(=O)OC)[C@H](OC(C)=O)[C@]5(CC)C=CCN6CC[C@]43[C@@H]65)C2)C1`, the growth in assay [1] was 26.8%; in [2], 39.9%; in [3], 35%; in [4] it was 4.41% (active); in [5], -9.28% (active); in assay [6], 4.5% (active). Moreover, the growth in [7] is 17.8%; in assay [8], 9.87% (active); in assay [9], -10.8% (active); in assay [10] it was -7.13% (active); in assay [11], 15.3%; in assay [12], 40.9%. For the same molecule, the growth was -15.3% (active) in assay [13]; 22.1% in assay [14]; 17.3% in [15]; 8.85% (active) in assay [16]; -2.89% (active) in assay [17]; 64.4% in assay [18]. In addition, the growth in assay [19] was 3.97% (active); in assay [20], 14.6%.

As for `Fc1ccc(Oc2ccc(Nc3ncnc4onc(-c5ccccc5)c34)cc2)cc1`, the growth was 104% in assay [1]; 87.9% in assay [2]; 105% in [3]; 102% in assay [4]; 88.8% in assay [5]; 90.5% in assay [6]. Besides, the growth in assay [7] is 90.1%; in assay [8], 97.3%; in [9], 122%; in [10], 95.2%; in [11] it was 113%; in assay [12], 93.2%. In addition, the growth is 70.7% in assay [13]; 115% in [14]; 83% in assay [15]; 99.7% in assay [16]; 90.1% in assay [17]; 88.3% in assay [18]. Further, the growth in [19] was 104%; in assay [20], 103%.
